An excerpt weighted towards active compounds, which were near 4.8% of everything screened.
SMARCA2 act – activators of SMARCA2 function; AID 652017; 370,000 compounds, 1% hits; activation, % at 9.1 µM; MG213 cells, MMTV-luciferase reporter, dexamethasone, overnight; in the data active = activation above about 7.8%;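 also: 0% = vehicle wells and 100% = reference activator wells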
hcDAF12 agonist – activators of H. contortus DAF-12 nuclear receptor | activation, % at 6.8 µM | 370,000 compounds, 1.4% hits | HEK293 hcDAF-12 lit1-tk-luc reporter, luminescence; 0% DMSO, 100% Δ7-dafachronic acid;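 active = activation above the mean of all tested compounds plus 3 SD, cut at about 5.5% in these data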;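 also: 100% = response to 3 µM Δ7-dafachronic acid high control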
ssDAF12 agonist – activators of S. stercoralis DAF-12 nuclear receptor; HEK293 ssDAF-12/GRIP1 lit1-tk-luc reporter, luminescence; % of 3 µM dafachronic acid response; activation, % at 6.8 µM; 370,000 compounds, 1% hits;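 active = activation above the mean over all tested compounds plus 3 SD, cut at about 0.9% in these data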;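 also: 0% = DMSO-only wells and 100% = 3 µM delta7-dafachronic acid wells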
DAX1 inh-1 – inhibitors of human orphan nuclear receptor DAX1 (NR0B1); P51843; HEK293 Gal4-DAX1 luciferase reporter, luminescence; inhibition, % at 6.75 µM; 340,000 compounds, 0.99% hits;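 active = inhibition above the mean over all tested compounds plus 3 SD, cut at about 4.2% in these data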;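 also: 0% = DAX1-transfected cells with DMSO and 100% = empty-vector control cells with DMSO; inhibition shows as a rise in luminescence from relieved DAX1 repression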
DAX1 inh-2 – DAX1 (NR0B1) inhibition, primary screen; 370,000 compounds, 1.1% hits; inhibition, % at 6.8 µM; HEK293T StAR-luciferase reporter, SF-1/DAX-1 repression relief;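 active = inhibition above the mean over all tested compounds plus 3 SD, cut at about 3.6% in these data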;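 also: 0% = DAX-1 cells with DMSO and 100% = cells lacking DAX-1 with DMSO; higher inhibition means more luminescence from relief of DAX-1 repression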
hgDAF-12 ag – activates the H. glycines DAF-12 receptor ligand-binding domain. HEK293 GAL4-hgDAF12 UAS-luciferase reporter, agonist luminescence; normalized to butyrate control. activation, % at 6.8 µM. 370,000 compounds, 1.8% hits;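 active = activation above a cutoff set at the mean of all screened compounds plus 3 SD, cut at about 10% in these data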;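 also: 0% = DMSO wells and 100% = sodium butyrate wells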
LXRb hcDAF ctr – activates human LXR-beta, counter-screen for hcDAF-12 agonists; shares compounds with hcDAF12 agonist; activation, % at 6.8 µM; 3,400 tested, under 10 active; HEK293 Gal4-LXR tk-luc reporter, luminescence, 24 h; normalized: DMSO 0%, positive control 100%;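 active = mean percent activation of the reporter above a cutoff set as the average over tested compounds plus their standard deviation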
Target sequence (P55055 whole entry, looked up, the tested form may be a part): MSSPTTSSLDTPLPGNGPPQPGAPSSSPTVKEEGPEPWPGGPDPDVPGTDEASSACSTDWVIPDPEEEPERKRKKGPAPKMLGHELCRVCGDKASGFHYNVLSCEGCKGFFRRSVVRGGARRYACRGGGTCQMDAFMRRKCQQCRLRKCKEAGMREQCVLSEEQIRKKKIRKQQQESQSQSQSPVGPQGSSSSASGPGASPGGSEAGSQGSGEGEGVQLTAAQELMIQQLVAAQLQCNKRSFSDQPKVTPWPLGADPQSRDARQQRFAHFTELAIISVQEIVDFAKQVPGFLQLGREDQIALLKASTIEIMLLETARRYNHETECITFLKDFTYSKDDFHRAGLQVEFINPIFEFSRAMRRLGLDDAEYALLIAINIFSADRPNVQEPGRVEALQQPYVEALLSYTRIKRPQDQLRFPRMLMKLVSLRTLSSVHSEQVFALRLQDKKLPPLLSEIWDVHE
hcDAF12 ag – hcDAF-12 agonism, confirmation assay; shares compounds with hcDAF12 agonist; HEK293 hcDAF-12 lit1-tk-luc reporter, luminescence; % of Δ7-dafachronic acid response; activation, % at 6.8 µM; 3,400 compounds, 61% hits;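 active = mean activation across triplicate tests above the threshold derived from the earlier primary screen, cut at about 5.5% in these data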;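 also: 0% = DMSO only wells and 100% = 3 µM Δ7-dafachronic acid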
* = called active by the depositor; · = no result shown; ! = a repeat was not active.

SMILES	SMARCA2 act	hcDAF12 agonist	ssDAF12 agonist	DAX1 inh-1	DAX1 inh-2	hgDAF-12 ag	LXRb hcDAF ctr	hcDAF12 ag
COc1ccc(CCNC(=O)Cn2c(=O)c3cccn3c3cccnc32)c(OC)c1OC	-1.1	-1.3	-0.7	-0.4	1.2	0.7	·	·
COc1ccc(CNC(=O)CN(Cc2ccc(C)cc2)S(=O)(=O)c2ccc(Cl)cc2)cc1	-0.5	-1.1	-0.8	-1.0	0.4	1.0	·	·
Cc1cc2nn(-c3ccccc3)nc2cc1NC(=O)c1cccs1	1.3	1.0	-1.3	0.8	0.0	4.5	·	·
CC(=O)N1CCc2cc(S(=O)(=O)NCCC(=O)N3CCN(Cc4ccccc4)CC3)ccc21	-5.7	-2.1	-1.6	-1.9	-1.4	-6.3	·	·
Clc1ccc2oc3c(Cl)ncnc3c2c1	0.8	8.0*	-0.7	-1.0	0.3	1.4	-0.2	4.2
CCOC(=O)c1sc(NC(NC(=O)c2ccco2)(C(=O)OC)C(F)(F)F)nc1C (stereo not given)	-0.3	-0.6	-1.3	-0.5	-0.3	-2.8	·	·
Cc1ccc(-c2cc(C(F)F)n3ncc(C(=O)N4CCCc5ccccc54)c3n2)cc1	1.8	6.6*	-0.8	1.4	0.2	0.4	-0.4	-0.9
CCOc1ccc(NC(=O)C(=O)NCCN2CCN(S(=O)(=O)c3ccccc3)CC2)cc1	-0.6	-0.6	-0.8	-0.7	-0.1	0.3	·	·
CCOC(=O)c1oc2c(C)c(O)ccc2c(=O)c1-c1nncn1-c1ccccc1	-2.5	-1.4	-0.7	0.5	0.0	-2.4	·	·
CC(C)c1ccc(NC(=O)COc2ccc(C3SCCS3)cc2)cc1	-0.4	0.1	-0.6	0.8	-0.6	-0.5	·	·
O=C(N/N=C/c1c[nH]c2ccccc12)c1sc2ccccc2c1Cl	5.9	9.1*	-0.4	1.4	0.2	7.1	0.1	3.7
Cc1ccc(C(=O)Nc2ccc(C(=O)N/N=C/c3c[nH]c4ccccc34)cc2)cc1	2.7	7.3*	0.2	1.2	-1.3	3.7	-0.1	7.2*
O=C(CSc1nnc(NC(=O)c2ccco2)s1)Nc1ccccc1F	-0.1	0.9	-1.4	1.9	0.0	1.9	·	·
Fc1cccc2sc(Nc3nc4cc5c(cc4s3)OCCO5)nc12	2.5	10.1*	0.2	1.1	1.8	2.0	2.1	20.4*
O=C(Nc1cccc(F)c1)Nc1ccccn1	2.9	8.7*	-0.6	3.3	1.1	8.3	0.6	1.3
O=C(O)c1[nH]c2ccccc2c1C(c1cc(Br)ccc1O)c1c(C(=O)O)[nH]c2ccccc12	-1.7	7.1*	0.6	0.6	-0.2	0.5	-0.4	3.0
Cc1ccc(N/N=C/c2ccc3c(c2)OCCO3)cc1Cl	3.4	7.8*	-0.1	0.4	0.7	9.9	2.2	8.3*
CCOC(=O)Cc1nc(N2CCCN(C(C)=O)CC2)c2c(C)c(C(=O)OCC)sc2n1	-3.4	6.9*	-1.6	·	-1.3	0.2	-0.4	-1.9
Cc1ccc(NC(=O)NCc2nc3ccccc3n2C)cc1	-2.3	1.3	-0.3	0.8	0.1	1.0	·	·
CCOC(=O)c1c(C)n(-c2ccccc2)c2ccc(O)c(CN(C)C)c12	2.5	-1.6	-1.4	2.5	0.5	4.0	·	·
COc1ccc(Cl)cc1NC(=O)c1[nH]nc(OC)c1[N+](=O)[O-]	1.9	6.7*	-0.3	-0.8	0.4	3.4	-0.2	5.0
O=C(O)c1cc(CN2CCOCC2)oc1-c1ccccc1	5.4	-0.5	-0.8	0.5	0.4	-1.0	·	·
O=C(c1ccc(Cl)cc1)N1CCCCC(Sc2nnc(-c3ccc4c(c3)OCO4)o2)C1=O (stereo not given)	4.3	6.9*	0.7	-1.8	4.2*	10.4*	0.0	1.6
COc1ccc(CNC(=O)c2ccc(-c3ccc(F)c(F)c3)c3ccoc23)cc1OC	-2.0	-1.9	-1.6	·	-4.1	-4.8	·	·
COc1cccc(COC(=O)c2ccc3c(c2)NC(=O)C(C)S3)c1OC (stereo not given)	-0.4	-0.9	-1.4	-0.9	-1.0	-2.6	·	·
SMILES	SMARCA2 act	hcDAF12 agonist	ssDAF12 agonist	DAX1 inh-1	DAX1 inh-2	hgDAF-12 ag	LXRb hcDAF ctr	hcDAF12 ag
O=C(O)c1cccc(COc2cccc3ccccc23)c1	6.1	9.1*	1.3*	-4.0	3.4	12.8*	1.6	9.4*
CCOc1ccc(C2C(C(=O)OC)=CN(CCOC)C=C2C(=O)OC)cc1	-2.3	-0.3	-1.2	-1.1	-0.6	-1.7	·	·
COc1ccc(O)c(/C=C(\C#N)C(=O)Nc2ccccn2)c1	-1.3	7.9*	0.8	3.6	0.9	4.5	0.4	5.7*
Cc1ccc(C(=O)NC2CCCCCCC2)c(Cl)c1	0.1	6.9*	0.3	-2.9	1.7	6.2	1.3	8.8*
COc1ccc(-c2cc(-c3ccccc3O)[nH]n2)cc1	3.6	19.5*	4.4*	2.1	3.7*	21.8*	2.6	23.1*
Cc1ccc(NC(=O)c2nnn(-c3ccc4c(c3)OCCO4)c2N)cc1	-1.7	-0.1	-0.5	1.5	0.5	7.8	·	·
COc1ccc(/C=C2/SC(=O)N(CC(=O)NCCC(C)C)C2=O)cc1OC	7.4	-0.3	-1.4	-0.4	-1.2	2.3	·	·
O=CN1CCN(C(=S)Nc2ccc(OC(F)F)cc2)CC1	-1.2	-1.8	-1.0	0.6	0.5	-0.2	·	·
O=C(O)/C=C/C(=O)Nc1ccc(OCc2ccccc2)cc1	0.3	0.0	-1.1	1.2	-0.4	4.0	·	·
Cc1ccc(NS(=O)(=O)c2c(C)[nH]c(C)c2C(=O)N2CCCCC2)cc1C	-2.3	-2.6	-1.5	0.5	-0.3	-1.2	·	·
CC(=O)Nc1ccc2nc(C3CC3)n(Cc3ccc(Cl)cc3)c(=O)c2c1	3.3	1.6	0.2	3.8	2.8	7.9	·	·
COc1ccc(-c2cn3cc(Cl)ccc3n2)cc1OC	7.5	8.6*	0.7	1.9	2.4	9.0	0.2	5.2
O=C(NC(=S)N1CCCc2ccccc21)c1ccccc1	2.8	8.3*	0.8	1.1	0.5	7.6	0.3	9.2*
CC1CCCC(=NNc2ccc3ccccc3n2)C1 (stereo not given)	1.4	6.7*	0.1	3.0	1.1	2.8	0.3	3.4
O=C(NC(=S)N1CCCc2ccccc21)c1ccc(Cl)cc1	0.7	7.9*	0.3	2.1	0.9	3.8	0.2	9.2*
c1ccc(-c2ccc(-c3ccccn3)nn2)nc1	2.9	6.9*	-0.5	·	3.4	6.7	1.2	8.7*
O=C(/C(=C(/[O-])c1ccccc1)[n+]1ccccc1)c1ccc([N+](=O)[O-])cc1	1.1	0.6	-1.7	0.9	0.8	2.9	·	·
COc1ccccc1NC(=O)CSCc1nc2ccccc2[nH]1	2.5	7.0*	-0.6	-1.3	0.3	1.7	-0.2	3.6
COc1cc(NS(=O)(=O)c2ccc(NC(=O)COc3ccccc3C)cc2)nc(OC)n1	-1.5	-1.2	-0.3	0.2	1.2	1.4	·	·
O=C(CSCC(=O)Nc1nc(-c2ccc3c(c2)OCO3)cs1)Nc1nccs1	1.9	8.4*	-0.6	-1.2	1.2	9.4	0.0	-0.6

Screening data: PubChem BioAssay, The Scripps Research Institute Molecular Screening Center
